Bioassay records from PubChem.
Tau filament bind: tau filament binding | recombinant tau filaments, thioflavin S fluorescence, 15 h; filaments grown with octadecylsulfate alongside compound | 71,000 compounds, 2% hits | Potency, µM (top dose mostly 57.1 µM), for the others: top-dose activity change, negative = inhibition | P10636;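 further: actives lower thioflavin S fluorescence by blocking filaments or displacing dye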
Target sequence (P10636 whole entry, looked up): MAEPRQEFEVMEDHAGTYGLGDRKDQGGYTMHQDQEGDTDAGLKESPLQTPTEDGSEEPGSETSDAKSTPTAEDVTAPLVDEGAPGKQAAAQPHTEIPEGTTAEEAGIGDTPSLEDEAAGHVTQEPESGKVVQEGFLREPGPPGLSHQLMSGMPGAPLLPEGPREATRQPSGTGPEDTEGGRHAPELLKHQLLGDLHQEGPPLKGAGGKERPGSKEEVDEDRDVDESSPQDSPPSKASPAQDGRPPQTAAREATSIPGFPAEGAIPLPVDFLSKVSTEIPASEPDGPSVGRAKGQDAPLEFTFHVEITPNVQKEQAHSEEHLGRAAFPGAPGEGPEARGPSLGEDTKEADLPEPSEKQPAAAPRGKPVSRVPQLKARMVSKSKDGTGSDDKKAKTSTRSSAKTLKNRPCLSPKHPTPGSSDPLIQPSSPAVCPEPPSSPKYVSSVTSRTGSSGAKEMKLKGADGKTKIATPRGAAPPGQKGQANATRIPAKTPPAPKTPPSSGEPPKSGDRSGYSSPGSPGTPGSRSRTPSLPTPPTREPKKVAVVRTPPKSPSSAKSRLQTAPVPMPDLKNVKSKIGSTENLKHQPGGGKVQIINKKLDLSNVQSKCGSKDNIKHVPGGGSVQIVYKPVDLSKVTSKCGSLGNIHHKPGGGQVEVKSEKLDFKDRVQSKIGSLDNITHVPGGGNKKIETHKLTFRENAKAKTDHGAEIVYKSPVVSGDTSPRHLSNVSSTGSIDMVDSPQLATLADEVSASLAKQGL
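Tau 2 uM in ThS buffer dispensed; compound added; 60 uM ODS added (finals 1 uM tau, 30 uM ODS); 15 h 37 C; fluor ex450/em510.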
FLuc inh: firefly luciferase inhibition | 72,000 compounds, 2.2% hits | P08659 | purified firefly luciferase, luminescence, 8 min | AID 411 | Potency, µM (series often up to 57.1 µM), without a hit: top-dose activity change, negative = inhibition, usual class: inhibitors; further: nearly all actives have a fitted effect of over 40% in size
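Titration-based qHTS; buffer 50 mM imidazole pH 7.2, 50 mM KCl, 7 mM MgCl2, 10 uM ATP, 0.01% Tween 20, 0.05% BSA; luciferase/luciferin detector mix added after compound; 8 min, ambient; luminescence.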
ERK AVP block: vasopressin-driven ERK pathway inhibition. HEK293-V1b, vasopressin-stimulated pERK AlphaScreen. Potency, µM (highest dose often 57.5 µM), inactives show at the top dose activity, negative = inhibition, hits mostly inhibitors. 72,000 compounds, 0.99% hits. AID 995; further: nearly all actives have a fitted effect of over 55% in size
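Overnight-seeded V1b-HEK293 cells in 1% FBS got compound, then vasopressin (25 nM final, 5 min, 37C), then lysis buffer. AlphaScreen detection of phospho-ERK; activity normalized to basal and full-stimulation controls.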
ALOX15 inhib: inhibitors of human 15-lipoxygenase (ALOX15); purified 15hLO-1, xylenol orange hydroperoxide absorbance; Potency, µM (top dose mostly 57.1 µM), for inactives: at the highest dose activity change, negative = inhibition, actives largely listed as inhibitors; 74,000 compounds, 1.4% hits; AID 887; further: nearly all actives have a fitted effect of over 55% in size
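Inhibition is scored from a chromogenic endpoint. After 15 min enzyme-compound contact, arachidonic acid (50 uM final) reacts 6 min with 40 nM 15hLO-1 at room temperature, then Fe-XO reagent is added for 30 min and absorbance ratio recorded.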
Bst PK mod: alters activity of Bacillus stearothermophilus pyruvate kinase | purified pyruvate kinase, luminescence ATP production; ribose 5-phosphate activator present at AC10 | Potency, µM | 51,000 compounds, 1.2% hits | AID 361; in the data active means potency below about 11 µM; inconclusive means mostly about 12 µM to 25 µM;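 the screen sought inhibitors and activators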;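 further: scaled between full activation by ribose 5 phosphate and full inhibition by luteolin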
Pol III holo inh: blocks replication by bacterial DNA polymerase III holoenzyme; reconstituted DNA polymerase III holoenzyme replication, biochemical; Potency, µM (doses to about 57.1 µM), for the others: top-dose activity change, negative = inhibition; 71,000 compounds, 0.25% hits; AID 603
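Reconstituted *E. coli* holoenzyme (0.35 nM Pol III, 1 nM beta, 154 nM SSB, 2 nM primase) was preincubated with compound for 15 min at RT. Synthesis on 1.4 nM ssM13Gori ran 35 min, then was stopped with PicoGreen/EDTA and read as dsDNA fluorescence.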
Starred values were filed as active, the others as inactive; i = inactive; ? = inconclusive; . = no result given; [ ] = remark or other dose. This is a sample that favours compounds with a hit; in the whole collection about 6% have one here. Unless noted, the call rests on the fitted dose curve; in most records, active means well fitted curve in the direction sought with a large enough effect; inconclusive means small, poorly fitted or top-dose-only effect, or another doubt; inactive means no such curve, though single readings can be large; an effect the other way counts as inactive or inconclusive. Unless noted, on the % scale 0 is the no-effect control and ±100 the full control effect; potency means the concentration at half of the fitted maximal effect.

SMILES	Tau filament bind	FLuc inh	ERK AVP block	ALOX15 inhib	Bst PK mod	Pol III holo inh
CC1Cc2ccccc2N1C(=O)c1cccnc1 (configuration not stated)	3%	3%	-5%	3%	>57	3%
C=CCn1c(SCC(=O)NC2CCCC2)nc2scc(-c3ccco3)c2c1=O	107%	-2%	2%	?	>57	-1%
O=C(Nc1nsc(-c2ccccc2)n1)c1cccs1	-9%	5µM*	?	1%	7.8*	0%
O=C(Nc1cccc(F)c1)N1CCCC2(CCN(C(=O)c3cnccn3)CC2)C1	3%	1%[11.4 µM]	-27%	5%	.	-5%
Cc1ccc(-c2cc(C(=O)N3CCCC3)no2)cc1	21%	4µM*	-4%	8%	7.9*	3%
Cn1ccnc1C[C@@](C)(O)c1ccccc1	8%[11.4 µM]	1%[11.4 µM]	-19%[11.5 µM]	2%[11.4 µM]	.	-1%[11.4 µM]
Cc1csc(NC(=O)c2ccccc2O)n1	-3%	25µM*	13%	-22%	.	-2%
C=CCOC(=O)C(C#N)c1nc2ccccc2nc1N1CCCC1 (configuration not stated)	16µM*	1%	-25%	-17%	>57	4%
O=C1c2cccnc2-c2ncccc21	-6%	2%	5%	4%	>57	4%
O=C(Nc1nc2c(s1)CCCC2)c1cccs1	-1%	5µM*	6%	-21%	9.7*	-4%
CC(=O)c1c(C)nc(-c2ccc(Cl)cc2)nc1N=CN(C)C	25µM*	-5%	-26%	-7%	?	8%
CC(C)n1cnc2cc(NCc3nc4ccccc4n3C)ccc21	15%	13µM*	-17%	19%	.	-2%
CN1CCN(c2ncc3nc(-c4ccccc4)c(=O)n(-c4ccccc4)c3n2)CC1	5%	1%[11.4 µM]	-3%	-7%	.	-6%
OCC1O[C@@H](OC2C(O)C(CO)O[C@@]2(CO)O[C@@H]2OC(CO)C(O)C(O)C2O)C(O)C(O)C1O (some centres not stated)	.	.	-6%	3%	.	.
O=C1Nc2ccc(S(=O)(=O)N3CCCCCC3)c3cccc1c23	25µM*	-2%	.	16µM*	.	-3%
CC1(C)SC2C(NC(=O)Cc3ccccc3)C(=O)N2C1C(=O)O (configuration not stated)	.	.	-4%	3%	.	.
CCOC(=O)c1oc2ccccc2c1CSc1nnnn1-c1ccc(C)cc1	-2%	1%	36%	1µM*	>57	4%
CCCNC(=O)OC[C@@H]1O[C@H](CCO/N=C\C[C@H]2C=C[C@H](OC(C)=O)[C@@H](COC(C)=O)O2)C=C[C@@H]1Oc1ccc(OC)cc1	.	1%[11.4 µM]	-1%[11.5 µM]	0%[11.4 µM]	.	.
CCOC(=O)N1CCC(n2c(SCC(=O)NCc3ccccc3)nc3ccccc3c2=O)CC1	9%	2%	-1%	-2%	>57	6%
CCCCCCNC(=O)C(C#N)c1nc2ccccc2nc1N1CCOCC1 (configuration not stated)	4µM*	1%	-27%	-1%	>57	-1%
C=CCN1C(=O)CS/C1=C(\C#N)S(=O)(=O)c1ccc(C)cc1	16µM*	0%	?	-18%	>57	0%
Cc1cc(C)n(-c2ccc(C(=O)OCC(=O)c3ccc(Br)s3)cc2)n1	13µM*	3%	-20%	-10%	>57	0%
CCOC(=O)N1CCN(C(=O)Cn2ncc3ccccc32)CC1	-7%	-3%	4%	4%	.	25µM*
COc1ccc(NC(=O)C2CSC3c4ccccc4C(=O)N23)cc1 (configuration not stated)	.	0%[25.5 µM]	.	.	11*	.
O=C(Cl)c1cccc([N+](=O)[O-])c1	-12%	.	-27%	-11%	.	4%
Cc1ccc(S(=O)(=O)Oc2cc(S(=O)(=O)O)cc3cc(S(=O)(=O)O)cc(N)c23)cc1	9%[11.4 µM]	0%[11.4 µM]	-4%[11.5 µM]	16%[11.4 µM]	.	-15%[11.4 µM]
